Screening data as filed in PubChem.
Rows were chosen to be rich in hits. Some 4% of all compounds tested hit in one or more screens of this group.
TWEAK Fn14 block = inhibitors of TWEAK-Fn14 signaling, primary screen, luciferase reporter cells, uHTS; 360,000 compounds, 2% hits; TWEAK-stimulated Fn14 reporter cells, luciferase luminescence, 8 h; inhibition, % at 10 µM; in the data active = inhibition above about 50%
CF NFkB inh = inhibitors of PAF-induced NF-kB signaling, primary screen, cell-based, GFP fluorescence, uHTS; KKLEB NF-kB-GFP reporter, GFP fluorescence overnight; 360,000 compounds, 0.86% hits; inhibition, % at 5 µM;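 active = at least 50% inhibition at 5 µM, scaled per plate between neutral and stimulator controls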;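 note: PAF is a Pseudomonas aeruginosa culture filtrate used as stimulus; plate controls were PAF-stimulated DMSO wells for no effect and unstimulated DMSO wells for full effect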
HIF-2a inh = HIF-2a reporter inhibitors, primary screen, luminescence, 786-0 RCC cells | 360,000 compounds, 0.72% hits | inhibition, % at 18.8 µM | 786-0 RCC cells HIF-2a reporter, luciferase luminescence, overnight;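 active = inhibition of the luminescence signal of 40% or more relative to plate controls, in a single-dose primary screen at 18.75 µM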
KKLEB cytotox = cytotoxicity in KKLEB CF airway cells, primary screen, cytotoxicity control for CF NF-kB inhibitor project, cell-based, uHTS, fluorescence assay plates. activity change (cytotoxicity), % at 5 µM. KKLEB CF airway cells viability, ATPlite luminescence, overnight; hits give low values; cells stimulated with P. aeruginosa culture filtrate. AID 602141, 2011. 360,000 compounds, 0.36% hits;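 active = corrected activity change at or below -50% at 5 µM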
TROY signal inh = inhibitors of TROY-driven NF-kB signaling, primary screen, Q293 LMP1-TROYcd cells, NF-kB luciferase, uHTS; Q293 LMP1-TROYcd NF-kB luciferase reporter, 4 h; inhibition, % at 10 µM; 360,000 compounds, 0.98% hits;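 active = compounds whose plate-normalised and pattern-corrected inhibition of the luciferase reporter signal at the single screening dose is 50% or more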
Peg3 prom inh-1 = Peg3 promoter-driven luciferase inhibitors, primary screen, cell-based, HeLa, luciferase luminescence; AID 588405, 2011; inhibition, % at 20 µM; 360,000 compounds, 1.7% hits; HeLa PEG-Prom luciferase reporter, overnight;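 active = inhibition of at least 50% at 20 µM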
Peg3 prom inh-2 = Peg3 promoter reporter inhibitors, retest, confirmation, cell-based, HeLa, luciferase reporter, single concentration. shares compounds with Peg3 prom inh-1. HeLa PEG-Prom luciferase reporter, luminescence, overnight. inhibition, % at 20 µM. 1,300 compounds, 84% hits. AID 602417, 2012;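 active = at 20 µM dose, 40% or more inhibition averaged across four replicates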
* = called active by the depositor; nt = no result shown; ! = a repeat was not active.

SMILES | TWEAK Fn14 block | CF NFkB inh | HIF-2a inh | KKLEB cytotox | TROY signal inh | Peg3 prom inh-1 | Peg3 prom inh-2
CCc1c(C)nc(N)n2c(SCC(=O)N3CCCc4ccccc43)nnc12 | 14.3 | 3.3 | 1.2 | 14.6 | 4.1 | 3.2 | nt
CC1(C)Cc2ccccc2-c2nnc(SCc3ccc(C#N)cc3)n21 | 1.3 | -5.0 | -12.2 | -3.2 | 7.8 | -6.1 | nt
Cc1nc(-c2ccc(NC(=O)c3ccco3)cc2)cs1 | 96.6* | 5.1 | 63.8* | -53.5* | 50.4* | 82.5* | 66.6*
C[n+]1c2cc(N)ccc2cc2ccc(N)cc21 | -28.4 | -375.5 | 41.2*! | 3.9 | -50.2 | 95.7* | 96.0*
CCOC(=O)c1cc(-c2csc(-c3cccc(Cl)c3)n2)on1 | 1.0 | 8.8 | 9.6 | 4.8 | -5.9 | -4.0 | nt
Cc1cc(C)nc(NC(=O)c2c(F)c(F)c(F)c(C(=O)Nc3cc(C)cc(C)n3)c2F)c1 | 14.4 | 11.9 | 32.4 | -29.4 | -1.8 | 90.5* | 72.3*
Cc1cccc(N(CC(=O)NC(C)(C)C)C(=O)CS(=O)CC(=O)Nc2ccc(F)cc2)c1 (stereo not drawn) | 14.8 | -15.0 | 13.2 | 8.7 | 9.1 | 4.8 | nt
CC(=O)c1ccc(Nc2cc(C)nc3ccc(C)cc23)cc1 | -12.0 | -5.8 | 29.7 | 0.1 | -28.0 | 81.6* | 87.3*
Cc1cc(C)c(S(=O)(=O)Nc2ccc(O)cc2)c(C)c1 | 6.1 | -5.7 | 21.1 | 4.9 | 1.7 | 18.3 | nt
CC(=O)c1ccccc1-c1csc2ncnc(Sc3nnnn3C)c12 | 32.7 | 43.1 | 8.2 | -27.0 | -11.0 | 53.9* | 7.4
Cc1ccc(C)c(CN2CCC(CNC(=O)Nc3ccc(F)c(Cl)c3)CC2)c1 | -0.3 | 15.5 | 7.6 | -14.7 | 14.1 | 67.6* | 98.3*
O=[N+]([O-])c1cc(-c2csc(NCCc3nc4cc(C(F)(F)F)ccc4n3CCCO)n2)ccc1Cl | -17.9 | -17.8 | -3.8 | -9.7 | -19.4 | 54.0* | 20.4
Cc1ccc(OCc2cc(C(=O)N3CCc4[nH]cnc4C3c3ccccn3)no2)cc1C (stereo not drawn) | 0.3 | 9.4 | -4.7 | 6.2 | -13.4 | -7.9 | nt
COc1ccc(NC(=O)Nc2nnc(-c3cccs3)s2)cc1 | -33.0 | -5.5 | -250.8 | 2.8 | -58.8 | -181.8 | nt
COc1ccc(C2=NN(C(=O)COc3ncnc4ccccc34)C(c3ccco3)C2)cc1 (stereo not drawn) | -64.9 | 17.4 | -0.4 | -20.9 | 7.3 | 38.5 | nt
COc1ccccc1C1CCN(Cc2ccc(Cl)c(Cl)c2)CC1 | -17.7 | -6.1 | 20.3 | -7.5 | 21.9 | 5.0 | nt
COc1ccc(CC(N)c2csc(NC(=O)Nc3ccccc3C(C)(C)C)n2)cc1 (stereo not drawn) | -0.9 | 0.1 | -5.0 | -4.5 | -4.9 | 87.0* | 76.5*
O=C(Nc1ccc(S(=O)(=O)N2CCCCC2)cc1)c1cccnc1Cl | 6.0 | 3.8 | 6.1 | 12.0 | 8.2 | 6.8 | nt
COc1ccc(-c2nsc3c(N4CCN(S(=O)(=O)c5ccccc5F)CC4)ncnc23)cc1 | -23.7 | 4.6 | -6.0 | -2.4 | -24.1 | -8.6 | nt
Cc1cc(C)c(CN2CCN(CCCn3cnc(C(=O)Nc4ccc(C)c(C)c4)n3)CC2)c(C)c1 | -15.4 | 35.4 | -20.4 | -37.3 | 12.1 | 97.9* | 96.6*
Cc1ccc(-c2cc3c(nn2)-c2ccccc2C3=O)cc1 | 95.5* | -3.2 | 26.9 | -74.6* | 74.8* | 76.1* | 66.6*
Cc1cc(C(=O)COC(=O)C2=COCCO2)c(C)n1-c1ccccc1 | 103.1* | -0.2 | 14.4 | -19.2 | 87.1* | 59.6* | 72.5*
CC12CCC(=O)C=C1C(O)CC1C2CCC2(C)C1CCC2(O)C(=O)CO (stereo not drawn) | -5.7 | 2.8 | 17.3 | -3.3 | -1.3 | 2.7 | nt
NS(=O)(=O)c1ccc(Nc2nc(-c3ccc4ccccc4c3)cs2)cc1 | 17.3 | -30.1 | -111.3 | 22.8 | 6.5 | -13.6 | nt
CCNc1nc(N)nc(-c2cc(Cl)ccc2O)n1 | 64.5* | 88.3* | -185.0 | -48.9 | 1.2 | 100.6* | -22.9
SMILES | TWEAK Fn14 block | CF NFkB inh | HIF-2a inh | KKLEB cytotox | TROY signal inh | Peg3 prom inh-1 | Peg3 prom inh-2
Cc1cc(=O)oc2cc(OCC(=O)c3ccc4c(c3)NC(=O)CO4)ccc12 | -4.0 | 0.3 | -1.8 | -3.5 | 11.5 | 52.9* | 5.0
O=S(=O)(Nc1ccc2c(c1)nc1n2CCOC1)c1ccccc1 | 8.9 | -8.9 | 10.7 | -0.4 | 3.5 | 21.2 | nt
O=C(Nc1ccccc1C(=O)Nc1nnc(C(F)(F)F)s1)c1ccccc1 | 86.8* | 49.6 | -11.8 | -53.3* | 58.6* | 59.1* | 86.9*
Cc1cc(/C=N/Nc2ncnc(N)c2[N+](=O)[O-])c(C)n1-c1ccccc1 | 98.5* | -14.5 | 59.4* | -50.4* | 83.4* | 92.4* | 84.0*
CC(C)(C)c1cc[n+](/C(C(=S)Nc2ccccc2F)=C(/[O-])c2ccc3c(c2)OCCO3)cc1 | 11.9 | 5.6 | -93.0 | 7.7 | -16.2 | -57.7 | nt
CCCCn1c(N)c(N(CC(C)C)C(=O)c2cc(Br)c(Br)s2)c(=O)[nH]c1=O | 12.8 | 14.9 | -2.8 | -6.5 | 10.3 | 81.2* | 41.4*
Cc1cc(N2CCN(S(=O)(=O)c3ccc(Cl)c(Cl)c3)CC2)c2ccccc2n1 | 15.2 | 2.5 | 9.5 | -3.4 | 19.6 | 28.8 | nt
COc1cc2c(cc1OC)C(SC)=NC1(CCCC1)C2 | 12.0 | 5.7 | 37.2 | -0.3 | -9.8 | 64.3* | -29.9
Nc1c(C(=O)Nc2nc3ccccc3s2)sc2nc(-c3cccs3)ccc12 | -1.7 | 12.0 | -40.4 | -40.6 | -16.9 | 95.4* | 63.9*
CCOC(=O)c1sc(=S)n(C)c1NC(=O)c1ccc(C(C)(C)C)cc1 | -30.1 | 13.8 | 3.2 | -4.9 | 38.8 | 31.8 | nt
CC(=O)c1ccc(OC(C)C)c(CSc2nc(O)cc(=O)[nH]2)c1 | -3.9 | 7.7 | 8.9 | 8.2 | 8.1 | 5.4 | nt
COc1ccc(NC2=C(C(C)=O)C(c3ccccc3)C(C(C)=O)C(C)(O)C2)cc1 (stereo not drawn) | -3.8 | -7.0 | 4.4 | -2.2 | 2.0 | 13.8 | nt
CCN(CC)CCOc1ccc(/C(=C(/Cl)c2ccccc2)c2ccccc2)cc1 | -9.7 | 39.3 | -6.7 | 3.1 | -6.0 | 102.2*! | 95.9*
